Source: PubChem BioAssay AID1159580 (chemical genetic matrix, 2015)
Out of some 5,500 compounds screened, about 2,000 (36%) were called active. Not shown: some 18% with an inconclusive outcome. Rule as the data show it: active = normalized growth mostly below about 0.91 (no sharp cut-off); inconclusive = no clear call, values can overlap the other calls; inactive = mostly above about 0.92. This is one part of the list.

Assay: chemical genetic growth profiling, strain panel (AID 1159580);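 also: tested at 20 µM; growth read once vehicle control cultures reached saturation at 30 °C; 1 = growth at the plate median or of vehicle wells; lower values mean less growth of the strain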
Settings: S. cerevisiae deletion strains, growth OD
[1] = locus YAL013W, strain DEP1, active compounds read low
[2] = locus YDR150W, strain NUM1, active compounds read low
[3] = locus YMR263W, strain SAP30, active compounds read low
[4] = locus YMR307W, strain GAS1, active compounds read low
[5] = locus YNL153C, strain GIM3, active compounds read low
[6] = locus YNL322C, strain KRE1, active compounds read low
[7] = locus YPL055C, strain LGE1, active compounds read low
[8] = locus YPL241C, strain CIN2, active compounds read low
[9] = locus YBR229C, strain ROT2, active compounds read low
[10] = locus YDL101C, strain DUN1, active compounds read low
[11] = locus YGR078C, strain PAC10, active compounds read low
[12] = locus YHR030C, strain SLT2, active compounds read low
[13] = locus YLR039C, strain RIC1, active compounds read low
[14] = locus YLR262C, strain YPT6, active compounds read low

Measured: normalized growth

CC(C)(C)C1(O)CCN2CC3c4ccccc4CCc4cccc(c43)C2C1 (stereo not drawn)
inactive: [1] 1.02 | locus YAL040C, strain CLN3, active compounds read low 0.975 | locus YCL061C, strain MRC1 (second series), active compounds read low 0.986 | [2] 1 | locus YDR363W, strain ESC2, active compounds read low 1.04 | locus YER002W, strain NOP16, active compounds read low 0.993 | [3] 1.01 | [4] 1.02 | [5] 0.983 | locus YNL175C, strain NOP13, active compounds read low 0.996 | locus YNL197C, strain WHI3, active compounds read low 0.972 | locus YNL224C, strain SQS1, active compounds read low 0.997 | [6] 1.01 | locus YOR083W, strain WHI5 (second series), active compounds read low 1.01 | [7] 1.02 | [8] 0.999

CC1(C)OC(=O)C=CC2(C)C1CC(O)C1(C)C2CCC2(C)C(c3ccoc3)OC(=O)C3OC321 (stereo not drawn)
inactive: [1] 1.02 | locus YBR021W, strain FUR4, active compounds read low 0.971 | [9] 1.01 | locus YCL029C, strain bik1, active compounds read low 1.02 | locus YDL035C, strain GPR1, active compounds read low 1.01 | locus YDL074C, strain BRE1, active compounds read low 1.02 | [10] 1.01 | locus YDL134C, strain PPH21, active compounds read low 1.01 | locus YDL185W, strain tfp1, active compounds read low 1.02 | locus YDL192W, strain arf1, active compounds read low 1.01 | locus YDR101C, strain arx1, active compounds read low 0.998 | locus YDR162C, strain NBP2, active compounds read low 1.04 | locus YDR318W, strain mcm21, active compounds read low 1.01 | locus YDR388W, active compounds read low 1.02 | locus YDR502C, strain sam2, active compounds read low 1.04 | locus YER110C, active compounds read low 1.02 | locus YER155C, strain BEM2, active compounds read low 0.996 | locus YER167W, strain BCK2, active compounds read low 0.997 | locus YGL078C, strain dbp3, active compounds read low 1.01 | locus YGL086W, strain mad1, active compounds read low 1.01 | locus YGL248W, strain PDE1, active compounds read low 1.01 | [11] 1 | locus YGR135W, strain pre9, active compounds read low 1.04 | locus YGR252W, strain gcn5, active compounds read low 0.965 | [12] 1.01 | locus YHR079C, strain IRE1 (second series), active compounds read low 1.01 | locus YHR094C, strain hxt1, active compounds read low 1.02 | locus YHR129C, strain ARP1, active compounds read low 1 | locus YHR200W, strain rpn10, active compounds read low 1.01 | locus YIL066C, strain RNR3, active compounds read low 1.01 | locus YIL073C, strain SPO22, active compounds read low 1.03 | locus YIL125W, strain kgd1, active compounds read low 1.02 | locus YIR030C, strain dcg1, active compounds read low 1.01 | locus YJL095W, strain BCK1, active compounds read low 1.03 | locus YJL134W, strain LCB3, active compounds read low 1.01 | locus YJL168C, strain set2, active compounds read low 1.01 | locus YJL187C, strain SWE1 (second series), active compounds read low 1.01 | locus YKL009W, strain mrt4, active compounds read low 1.01 | locus YKL068W, active compounds read low 1.02 | locus YKL085W, strain MDH1 (second series), active compounds read low 1 | locus YKL085W, strain MDH1, active compounds read low 1 | locus YKR001C, strain vps1, active compounds read low 1.04 | [13] 1.05 | locus YLR058C, strain SHM2, active compounds read low 1.01 | locus YLR102C, strain apc9, active compounds read low 1.01 | [14] 1.09 | locus YLR268W, strain sec22, active compounds read low 1.02 | locus YLR330W, strain CHS5, active compounds read low 1.01 | locus YLR342W, strain FKS1 (second series), active compounds read low 0.995 | locus YLR371W, strain rom2, active compounds read low 0.997 | locus YLR418C, strain cdc73, active compounds read low 1.05 | locus YML016C, strain PPZ1, active compounds read low 1.01 | locus YML032C, strain rad52, active compounds read low 1.02 | locus YML124C, strain tub3, active compounds read low 1.01 | locus YMR078C, strain ctf18, active compounds read low 1 | locus YMR223W, strain ubp8, active compounds read low 1.01 | [3] 1.01 | [4] 1.06 | locus YNL067W, strain RPL9B, active compounds read low 1.02 | [5] 1.01 | locus YNL233W, strain BNI4, active compounds read low 1.01 | locus YNL250W, strain rad50, active compounds read low 1.01 | locus YNL271C, strain bni1, active compounds read low 1.01 | locus YNL298W, strain CLA4, active compounds read low 1.04 | locus YNL307C, strain MCK1, active compounds read low 1.02 | [6] 1 | locus YNR052C, strain pop2, active compounds read low 1.02 | locus YOL012C, strain htz1 0.873 | locus YOL147C, strain pex11, active compounds read low 1.01 | locus YOR061W, strain CKA2, active compounds read low 1.01 | locus YOR069W, strain VPS5, active compounds read low 1.01 | locus YOR136W, strain idh2, active compounds read low 1.02 | locus YOR144C, strain elg1, active compounds read low 1.01 | locus YOR184W, strain ser1, active compounds read low 0.995 | locus YOR316C, strain cot1, active compounds read low 1.02 | [8] 1.01 | locus YPR119W, strain clb2, active compounds read low 1 | locus YPR141C, strain kar3, active compounds read low 1.01 | locus YPR167C, strain met16, active compounds read low 1 | strain wtn01, active compounds read low 1.01

Cc1ccc(NC(=O)c2c(F)cccc2Cl)c(C(=O)Nc2ccc(F)cc2)c1
inactive: [1] 0.993 | [9] 0.998 | [10] 1.02 | [2] 1.02 | locus YEL061C, strain CIN8, active compounds read low 0.987 | [11] 1.02 | locus YGR229C, strain SMI1, active compounds read low 1.01 | [12] 1.06 | locus YHR087W, strain rtc3, active compounds read low 0.976 | locus YJR043C, strain POL32, active compounds read low 1.02 | locus YJR075W, strain HOC1, active compounds read low 1.01 | [13] 0.868 | locus YLR058C, strain SHM2 (second series), active compounds read low 0.995 | locus YLR085C, strain ARP6, active compounds read low 1.03 | [14] 0.933 | locus YML094W, strain GIM5, active compounds read low 1.01 | locus YMR219W, strain ESC1, active compounds read low 1 | [3] 1 | [4] 1.1 | [5] 1.03 | locus YNL298W, strain CLA4 (second series), active compounds read low 1.02 | [6] 0.997 | locus YNR030W, strain Alg12, active compounds read low 1 | locus YOL006C, strain TOP1, active compounds read low 1.02 | [7] 0.952 | [8] 1.03 | locus YPR135W, strain CTF4, active compounds read low 1.05
